As a reminder, the AC50 is the midpoint of the concentration-response curve, whichever way the signal moves.

Activity calls are given as the source filed them. The calls were made as follows: active = hit-call score of the fitted dose curve at least 0.9, where 1 is the maximum; inactive = score below 0.9.

Read-out in the assay: Macrophage colony-stimulating factor (MCSF), CSF1 (gene 1435)
Description: BSK_CASM3C_MCSF: BioMAP Diversity Plus: CASM3C Assay for Macrophage colony-stimulating factor (MCSF) Biomarker Activity (AID 2283044).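 Also: M-CSF protein amount quantified by ELISA after 24 h exposure.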 Particulars: primary human coronary artery smooth muscle cells; actives raise or lower the signal.
As to `Clc1nc(Cl)c(Cl)c(Cl)c1Cl`, the outcome was inactive. Same read-out and setting: to `CC[C@H]1OC(=O)[C@H](C)[C@@H](O[C@H]2C[C@@](C)(OC)[C@@H](O)[C@H](C)O2)[C@H](C)[C@@H](O[C@@H]2O[C@H](C)C[C@H](N(C)C)[C@H]2O)[C@](C)(O)C[C@@H](C)C(=O)[C@H](C)[C@@H](O)[C@]1(C)O` belongs “inactive”. For `CCOc1cccc(-n2cc(C(=O)N3CCN(c4cc(C(=O)O)c5ccccc5c4)CC3)nc2-c2ccc(C)cc2)c1`, the concentration at half-maximal activity (AC50) was 19.2 µM (active). Turning to `CC(C)CCCCCCOC(=O)c1ccc(C(=O)OCCCCCCC(C)C)c(C(=O)OCCCCCCC(C)C)c1`, the result was inactive. On the same count and under the same terms, for `Cc1[nH]cnc1C[C@H]1CCc2c(C)c3ccccc3n2C1=O` the value was “inactive”.

As to `Oc1ccc2c(c1)-c1ccccc1C2`, the result was inactive. Still for that read-out and setting: for `CCCN(C1CCN(C(=O)C2CCNCC2)CC1)[C@@H]1CCc2ccc(OC)cc2C1` the value was “inactive”. Same read-out and setting: to `COC(=O)c1ccccc1O` belongs “inactive”; to `COCCOCCOCCOC`, “inactive”; to `O=c1[nH]c2ccc(S(=O)CCN3CCC(Cc4ccc(F)cc4)CC3)cc2o1` (stereo not drawn), “inactive”. `O=C(O)CC(O)C(=O)O` (stereo not drawn): the outcome was inactive. Consider `CC(C)CC(C)(O)C#CC(C)(O)CC(C)C` (stereo not drawn), for which the outcome was inactive.

Turning to `CC/C(=C\C(=N/O)C(N)=O)C(C)[N+](=O)[O-]` (stereo not drawn), the result was inactive. Same read-out and setting: for `COCCOc1cc2cc(C(=O)NC3CCN(C(C)C)CC3)n(CC(=O)Nc3ccc(Cl)cn3)c2cn1` the value was “inactive”; for `COC(=O)CC(=O)OC`, “inactive”; for `C1N2CN3CN1CN(C2)C3`, “inactive”. Still for that read-out and setting: for `CNCc1ccc(NC(=O)c2c[nH]c3c2C(=O)CCC3)cc1` the value was “inactive”. On the same count and under the same terms, to `CC(=O)OC[C@H]1O[C@@](COC(C)=O)(O[C@H]2O[C@H](COC(C)=O)[C@@H](OC(C)=O)[C@H](OC(C)=O)[C@H]2OC(C)=O)[C@@H](OC(C)=O)[C@@H]1OC(C)=O` belongs “inactive”; to `O=C(O)c1cc(N=Nc2ccc(S(=O)(=O)Nc3ccccn3)cc2)ccc1O`, “inactive”. For `CCCCCCCCO`, the result was inactive. Turning to `C[C@](N)(Cc1ccc(O)c(O)c1)C(=O)O`, the result was inactive. Same read-out and setting: for `CCOCCOCCOCCO` the value was “inactive”; for `CC[C@H]1CC[C@H](NCc2cc3c(cc2OC)[C@H]2C[C@H]2C(=O)N3C)[C@H](c2ccccc2)N1`, “inactive”. Still for that read-out and setting: for `Nc1ccc(Nc2ccccc2)cc1` the value was “inactive”. For `On1ccccc1=S`, the AC50 is 33.7 µM (active). `CCOC(=O)CC(CC(=O)OCC)(OC(C)=O)C(=O)OCC`: the outcome was inactive. The same measure, in the same setting: for `O=C(O)c1cccc(Oc2ccccc2)c1` the value was “inactive”; for `Cn1cnc([N+](=O)[O-])c1Sc1ncnc2nc[nH]c12`, “inactive”.

The record behind these values is PubChem BioAssay (EPA / NIEHS).
